Measured values: PubChem BioAssay
The source made the active and inactive calls.

Tests used:
[1] = compounds binding Alexa647 anti-His antibody – biochemical, small-molecule microarray, 635 nm fluorescence, artefact control for SMM control protein annotation, primary screen (AID 1128); details: higher = more signal;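 note: score merges feature fluorescence with signal-to-noise for each printed compound spot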
[2] = system: Human papillomavirus type 1a E7 protein (residues 1-88); assay: HPV1a E7 small-molecule binders, primary screen, biochemical, small-molecule microarray, residues 1-88, 635 nm (AID 1129); details: small-molecule microarray binding, fluorescence 635 nm; higher = more signal
[3] = target: Focal adhesion kinase 1 (Homo sapiens) (UniProt Q05397); assay: PTK2 protein binding on printed compound slides – biochemical, small-molecule microarray, 635/667 nm fluorescence, BSA, DTT, primary screen (AID 1130); details: 635 nm fluorescence, higher = more signal;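 note: composite of spot emission at 667 nm and signal to noise over triplicate slides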
[4] = system: Fibrinogen (Alexa647-labelled); assay: Alexa647-fibrinogen binding to printed small molecules – biochemical, small-molecule microarray, 635/667 nm fluorescence, artefact control for SMM control-protein annotation, profiling panel (AID 1131); details: fibrinogen-A647 binding fluorescence, higher = more signal;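 note: z-score merges 667 nm fluorescence with per-spot signal-to-noise over triplicate slides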
[5] = target: Follistatin (Homo sapiens) (UniProt P19883); assay: FST protein binding to printed compounds – biochemical, small-molecule microarray, 635/667 nm fluorescence, primary screen (AID 1132); details: 635 nm fluorescence, higher = more signal
[6] = target: Fibroblast growth factor 2 (Homo sapiens) (UniProt P09038); assay: basic fibroblast growth factor binding to printed compounds – biochemical, small-molecule microarray, 635/667 nm fluorescence, primary screen (AID 1133); details: FGF2, fluorescence 635/667, higher = more signal
[7] = JC-1 mitochondrial potential readout, lung cancer cells – cell-based, A549, JC-1 fluorescence, basal, 24 h, 100 nL, profiling panel (AID 1138); details: higher = more signal;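 note: A549 lung adenocarcinoma cells under basal conditions with no added stimulus; test concentration not given here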
Lefty1 = Lefty1 protein binding to printed compounds – biochemical, small-molecule microarray, 635/667 nm fluorescence, primary screen (AID 1139); details: fluorescence 635/667, higher = more signal
[8] = system: wheat germ agglutinin (Triticum aestivum), Alexa647-labelled; assay: Alexa647-WGA lectin binding to printed small molecules – biochemical, small-molecule microarray, 635/667 nm fluorescence, artefact control for SMM control-protein annotation, profiling panel (AID 1140); details: WGA-A647 binding, 635 nm fluorescence, higher = more signal;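 note: score merges 667 nm feature emission with signal to noise over triplicate slides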
[9] = target: Luciferin 4-monooxygenase (Photinus pyralis) (UniProt P08659); assay: inhibition of purified Photinus pyralis luciferase – biochemical, luminescence, purified enzyme, 2006 set, primary screen (AID 1141); details: purified firefly luciferase, SteadyGlo luminescence, 30 min; higher = more signal, called active from +8 up or from −8 down;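 note: cell-free assay with purified firefly luciferase at 100 ng per well in PBS; test concentration not given here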
Luciferin 4-monooxygenase (Photinus pyralis), sequence (P08659 whole entry, looked up): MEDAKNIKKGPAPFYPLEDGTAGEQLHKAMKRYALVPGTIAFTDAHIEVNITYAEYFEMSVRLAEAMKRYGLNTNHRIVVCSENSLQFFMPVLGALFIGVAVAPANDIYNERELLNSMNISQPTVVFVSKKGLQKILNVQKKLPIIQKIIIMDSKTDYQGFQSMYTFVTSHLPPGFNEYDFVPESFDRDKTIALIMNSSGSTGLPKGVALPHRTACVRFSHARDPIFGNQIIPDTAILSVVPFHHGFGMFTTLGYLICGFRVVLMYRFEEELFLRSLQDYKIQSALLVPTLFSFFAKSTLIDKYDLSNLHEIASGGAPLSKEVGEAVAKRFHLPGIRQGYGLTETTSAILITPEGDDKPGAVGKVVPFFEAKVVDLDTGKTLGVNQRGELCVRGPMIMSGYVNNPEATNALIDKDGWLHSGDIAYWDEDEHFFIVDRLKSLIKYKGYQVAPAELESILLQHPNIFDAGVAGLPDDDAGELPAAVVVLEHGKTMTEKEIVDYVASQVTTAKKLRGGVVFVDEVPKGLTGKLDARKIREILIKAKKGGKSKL

Follistatin (Homo sapiens), sequence (P19883 whole entry, looked up): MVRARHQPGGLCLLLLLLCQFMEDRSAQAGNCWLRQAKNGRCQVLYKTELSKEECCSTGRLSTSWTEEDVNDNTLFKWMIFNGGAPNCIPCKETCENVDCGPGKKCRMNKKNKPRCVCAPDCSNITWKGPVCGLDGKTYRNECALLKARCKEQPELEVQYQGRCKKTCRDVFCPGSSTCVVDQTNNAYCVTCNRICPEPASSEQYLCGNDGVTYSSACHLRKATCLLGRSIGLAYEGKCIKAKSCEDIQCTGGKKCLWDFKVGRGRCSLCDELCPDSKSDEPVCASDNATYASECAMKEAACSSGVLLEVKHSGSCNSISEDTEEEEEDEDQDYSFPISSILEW
Fibroblast growth factor 2 (Homo sapiens), sequence (P09038 whole entry, looked up): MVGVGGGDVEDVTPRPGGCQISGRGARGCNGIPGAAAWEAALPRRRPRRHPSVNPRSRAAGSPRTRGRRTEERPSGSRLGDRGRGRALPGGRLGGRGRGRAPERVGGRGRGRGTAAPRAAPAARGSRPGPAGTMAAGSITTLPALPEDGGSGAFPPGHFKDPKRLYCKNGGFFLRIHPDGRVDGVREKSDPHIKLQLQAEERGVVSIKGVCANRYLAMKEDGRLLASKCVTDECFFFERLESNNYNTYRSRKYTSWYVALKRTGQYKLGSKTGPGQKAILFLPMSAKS
Focal adhesion kinase 1 (Homo sapiens), sequence (Q05397 whole entry, looked up): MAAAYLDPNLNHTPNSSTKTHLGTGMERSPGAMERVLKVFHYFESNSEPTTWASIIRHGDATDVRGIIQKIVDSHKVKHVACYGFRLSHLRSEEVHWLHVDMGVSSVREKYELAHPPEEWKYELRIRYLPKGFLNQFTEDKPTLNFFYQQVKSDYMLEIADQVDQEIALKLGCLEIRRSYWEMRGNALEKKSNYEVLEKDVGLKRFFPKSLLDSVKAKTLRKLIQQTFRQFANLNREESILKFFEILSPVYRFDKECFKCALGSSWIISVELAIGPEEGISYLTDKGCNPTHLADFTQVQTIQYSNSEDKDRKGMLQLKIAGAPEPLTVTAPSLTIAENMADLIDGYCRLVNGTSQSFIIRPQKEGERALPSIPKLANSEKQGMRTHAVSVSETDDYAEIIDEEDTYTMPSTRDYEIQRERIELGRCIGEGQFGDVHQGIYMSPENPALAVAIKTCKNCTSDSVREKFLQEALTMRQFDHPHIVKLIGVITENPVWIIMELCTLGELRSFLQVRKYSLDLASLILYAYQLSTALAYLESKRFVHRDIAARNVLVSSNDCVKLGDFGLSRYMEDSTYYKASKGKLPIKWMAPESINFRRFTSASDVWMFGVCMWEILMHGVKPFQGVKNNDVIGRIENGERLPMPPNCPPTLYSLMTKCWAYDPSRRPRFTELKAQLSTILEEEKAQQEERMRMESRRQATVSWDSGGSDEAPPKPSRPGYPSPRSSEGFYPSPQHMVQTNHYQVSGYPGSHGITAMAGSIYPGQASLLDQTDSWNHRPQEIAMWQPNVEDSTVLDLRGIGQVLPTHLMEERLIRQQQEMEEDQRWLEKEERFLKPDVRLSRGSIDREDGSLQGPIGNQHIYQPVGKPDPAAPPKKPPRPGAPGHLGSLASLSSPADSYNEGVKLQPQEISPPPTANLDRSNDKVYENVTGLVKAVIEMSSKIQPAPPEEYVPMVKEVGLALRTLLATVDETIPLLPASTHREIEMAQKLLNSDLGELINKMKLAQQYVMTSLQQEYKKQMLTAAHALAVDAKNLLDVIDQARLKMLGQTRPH

## CCCC[C@@H](O)C1=C(COC)C[C@H]2C(=O)N(Cc3ccccc3)C(=O)[C@H]2[C@H]1CO
[1]
  composite z-score: 0.708
[2]
  composite z-score: 0.33
[3]
  composite z-score: -0.285
[4]
  composite z-score: 0.98
[5]
  composite z-score: 0.855
[6]
  composite z-score: 1.33
[7]
  z-score: 0.699
Lefty1
  composite z-score: 0.697
[8]
  composite z-score: 1.13
[9]
  z-score: -0.903 (inactive)

## C=CCN1C(=O)[C@]2(CCC(=O)OC(C)(C)C)N=C(c3ccc(OCCCO)cc3)O[C@@H]2c2ccccc21
[1]
  composite z-score: 2.42
[2]
  composite z-score: 0.944
[3]
  composite z-score: 0.469
[4]
  composite z-score: 0.317
[5]
  composite z-score: 1.19
[6]
  composite z-score: -0.132
[7]
  z-score: 0.859
Lefty1
  composite z-score: 0.467
[8]
  composite z-score: 0.27
[9]
  z-score: -5.66 (inactive)

## CCCN1C(=O)[C@@]2(Cc3ccccc31)N=C(c1ccc(OCCCO)cc1)O[C@H]2c1ccccc1
[1]
  composite z-score: 0.293
[2]
  composite z-score: 1.17
[3]
  composite z-score: 0.881
[4]
  composite z-score: 0.829
[5]
  composite z-score: 1.23
[6]
  composite z-score: 1.31
[7]
  z-score: 1.69
Lefty1
  composite z-score: 0.256
[8]
  composite z-score: 0.801
[9]
  z-score: -3.25 (inactive)

## CC(C)N1C(=O)C[C@@](C(=O)NC2CC2)(c2ccc([N+](=O)[O-])cc2)[C@H]1c1ccc(CO)cc1
[1]
  composite z-score: 1.7
[2]
  composite z-score: -0.0823
[3]
  composite z-score: 0.403
[4]
  composite z-score: -0.793
[5]
  composite z-score: 0.323
[6]
  composite z-score: 0.362
[7]
  z-score: -0.544
Lefty1
  composite z-score: -1.11
[8]
  composite z-score: -0.545
[9]
  z-score: -0.254 (inactive)

## C=CCC(OC(C)=O)[C@@H]1[C@@H](N(Cc2cccc3ccccc23)C(=O)Cc2ccc(OC)cc2)c2cc(OCCCO)ccc2N1C(=O)c1ccc(-c2ccccc2)cc1 (stereo not given in full)
[1]
  composite z-score: -0.328
[2]
  composite z-score: -0.127
[3]
  composite z-score: 0.0862
[4]
  composite z-score: 0.701
[5]
  composite z-score: 0.662
[6]
  composite z-score: 0.394
[7]
  z-score: 0.0256
Lefty1
  composite z-score: -0.47
[8]
  composite z-score: 0.297
[9]
  z-score: 0.828 (inactive)

## COCCOC(=O)N1C(=O)[C@@]2(c3cc(C#CC4(O)CCCCCC4)ccc31)[C@H](C(=O)Nc1nc3ccccc3s1)[C@H]1C(=O)O[C@H](c3ccccc3)[C@H](c3ccccc3)N1[C@@H]2c1ccc(O)cc1
[1]
  composite z-score: 1.89
[2]
  composite z-score: 1.24
[3]
  composite z-score: 0.783
[4]
  composite z-score: 0.942
[5]
  composite z-score: 1.28
[6]
  composite z-score: 1.06
[7]
  z-score: -1.14
Lefty1
  composite z-score: 1.15
[8]
  composite z-score: 0.275
[9]
  z-score: -0.557 (inactive)

## COC(=O)[C@@]1(Cc2ccc(OC)cc2)[C@H]2c3cc(C(=O)N4CCCC4)n(CCc4c[nH]c5ccc(O)cc45)c3C[C@H]2CN1C(=O)c1ccccc1
[1]
  composite z-score: 0.256
[2]
  composite z-score: 1.23
[3]
  composite z-score: 0.594
[4]
  composite z-score: 0.948
[5]
  composite z-score: 1.16
[6]
  composite z-score: 0.0628
[7]
  z-score: 0.623
Lefty1
  composite z-score: 0.111
[8]
  composite z-score: 0.92
[9]
  z-score: -1.31 (inactive)

## CCOC(=O)C[C@H]1[C@H](OC(=O)c2ccc(C(=O)c3ccccc3)cc2)[C@@H](NC(=O)CC(C)C)c2cc(OCCCO)ccc2N1C(=O)c1ccccc1
[1]
  composite z-score: 0.152
[2]
  composite z-score: 1.11
[3]
  composite z-score: 0.188
[4]
  composite z-score: 0.965
[5]
  composite z-score: 0.839
[6]
  composite z-score: 0.609
[7]
  z-score: 1.63
Lefty1
  composite z-score: 1.26
[8]
  composite z-score: 0.227
[9]
  z-score: -0.675 (inactive)

## O=C1OCCC=C[C@H]2OC34C=CCN(c5ccc6ccccc6c5)C(=O)[C@H]3N(CCCO)C(=O)[C@@H]4C12 (stereo not given in full)
[1]
  composite z-score: -0.581
[2]
  composite z-score: -2.27
[3]
  composite z-score: -0.459
[4]
  composite z-score: -0.51
[5]
  composite z-score: -1.25
[6]
  composite z-score: -2.33
[7]
  z-score: -0.446
Lefty1
  composite z-score: -1.81
[8]
  composite z-score: -1.29
[9]
  z-score: -0.244 (inactive)

## COC(=O)C/C=C/C[C@]1(O)C(=O)N(C)c2ccccc21
[1]
  composite z-score: -0.0221
[2]
  composite z-score: 0.243
[3]
  composite z-score: 1.03
[4]
  composite z-score: -0.0833
[5]
  composite z-score: 0.721
[6]
  composite z-score: 0.561
[7]
  z-score: 1.03
Lefty1
  composite z-score: 1.17
[8]
  composite z-score: 0.0278
[9]
  z-score: -1.63 (inactive)

## O=C1CS(=O)(=O)C(c2cccc([N+](=O)[O-])c2)N1c1ccccc1 (stereo not given)
[1]
  composite z-score: 1.67
[2]
  composite z-score: 1.16
[3]
  composite z-score: 0.596
[4]
  composite z-score: 0.522
[5]
  composite z-score: 0.469
[6]
  composite z-score: 0.698
[7]
  z-score: 1.53
Lefty1
  composite z-score: -0.269
[8]
  composite z-score: 0.909
[9]
  z-score: -1.61 (inactive)

## COc1ccc([Si](C)(C)[C@@H]2[C@@H](CCO)O[C@]3(C(=O)N(Cc4cccc(NC(=O)[C@H](C)O)c4)c4ccccc43)[C@H]2C)cc1
[1]
  composite z-score: 1.76
[2]
  composite z-score: 1.2
[3]
  composite z-score: 0.642
[4]
  composite z-score: 0.694
[5]
  composite z-score: 0.393
[6]
  composite z-score: 0.957
[7]
  z-score: -1.52
Lefty1
  composite z-score: 0.486
[8]
  composite z-score: 0.743
[9]
  z-score: -0.355 (inactive)

## CC[C@@H]1C=C(C(=O)O)[C@H](c2ccc(C#N)cc2)N1S(=O)(=O)c1ccc(C)cc1
[1]
  composite z-score: 3.35
[2]
  composite z-score: 0.845
[3]
  composite z-score: 0.941
[4]
  composite z-score: -0.0509
[5]
  composite z-score: -0.594
[6]
  composite z-score: -0.105
[7]
  z-score: -0.0902
Lefty1
  composite z-score: -0.833
[8]
  composite z-score: 1.09
[9]
  z-score: 0.522 (inactive)

## CCOC(=O)C1=C[C@@H](c2ccccc2)N(S(=O)(=O)c2ccc(C)cc2)[C@H]1c1ccc(OC)cc1
[1]
  composite z-score: 0.546
[2]
  composite z-score: 0.957
[3]
  composite z-score: 0.501
[4]
  composite z-score: 0.935
[5]
  composite z-score: 0.609
[6]
  composite z-score: 0.217
[7]
  z-score: 1.77
Lefty1
  composite z-score: -0.0395
[8]
  composite z-score: 1.11
[9]
  z-score: 1.51 (inactive)

## CC(C)N1C(=O)C[C@@](C(=O)O)(c2ccc([N+](=O)[O-])cc2)[C@H]1c1ccc(CO)cc1
[1]
  composite z-score: 0.0886
[2]
  composite z-score: -0.619
[3]
  composite z-score: -0.0404
[4]
  composite z-score: -1.14
[5]
  composite z-score: -0.82
[6]
  composite z-score: -0.798
[7]
  z-score: 0.993
Lefty1
  composite z-score: -1.12
[8]
  composite z-score: -0.76
[9]
  z-score: -1.03 (inactive)

## C=CC[C@]1(C(=O)N2CCOCC2)COC(c2ccc(OCCCO)cc2)=N1
[1]
  composite z-score: 2.4
[2]
  composite z-score: 1.3
[3]
  composite z-score: 0.555
[4]
  composite z-score: 0.837
[5]
  composite z-score: 1.33
[6]
  composite z-score: 0.386
[7]
  z-score: -0.772
Lefty1
  composite z-score: 0.768
[8]
  composite z-score: 0.959
[9]
  z-score: 0.566 (inactive)

## COC(=O)[C@@]1(Cc2ccccc2)[C@H]2c3cc(C(=O)N4CCCC4)n(CCc4ccccn4)c3C[C@H]2CN1C(=O)c1ccccc1
[1]
  composite z-score: -0.295
[2]
  composite z-score: 1.28
[3]
  composite z-score: 1.34
[4]
  composite z-score: 1.01
[5]
  composite z-score: 0.758
[6]
  composite z-score: -0.28
[7]
  z-score: -0.0942
Lefty1
  composite z-score: 0.0814
[8]
  composite z-score: 1.16
[9]
  z-score: 2.38 (inactive)

## COC(=O)[C@@]1(Cc2ccc(OC)cc2)[C@H]2c3cc(C(=O)N(C)C)n(Cc4ccc(C)o4)c3C[C@H]2CN1C(=O)c1ccccc1
[1]
  composite z-score: 0.787
[2]
  composite z-score: 1.26
[3]
  composite z-score: 0.877
[4]
  composite z-score: 0.984
[5]
  composite z-score: 0.262
[6]
  composite z-score: -0.48
[7]
  z-score: 1.26
Lefty1
  composite z-score: -0.0198
[8]
  composite z-score: 1.1
[9]
  z-score: -18.5 (active)

## N#Cc1ccc(NN2C(C(O)c3ccc(Br)cc3)C=CC3C(=O)N(c4ccccc4)C(=O)C32)cc1 (stereo not given)
[1]
  composite z-score: 1.28
[2]
  composite z-score: 1.18
[3]
  composite z-score: 0.633
[4]
  composite z-score: 0.561
[5]
  composite z-score: 0.873
[6]
  composite z-score: 0.127
[7]
  z-score: 0.494
Lefty1
  composite z-score: -0.0682
[8]
  composite z-score: 1.49
[9]
  z-score: -0.517 (inactive)

## O=C1OCCC/C=C\[C@H]2OC34C=CCN(c5ccc6ccccc6c5)C(=O)[C@H]3N(CCO)C(=O)[C@@H]4C12 (stereo not given in full)
[1]
  composite z-score: -0.218
[2]
  composite z-score: -0.637
[3]
  composite z-score: -0.774
[4]
  composite z-score: -2.11
[5]
  composite z-score: -1.2
[6]
  composite z-score: -0.634
[7]
  z-score: -0.817
Lefty1
  composite z-score: -1.22
[8]
  composite z-score: 1.13
[9]
  z-score: 0.235 (inactive)

## COc1ccc(CCNC(=O)[C@@H]2c3ccccc3C(=O)N(C3CCCCC3)[C@H]2c2ccc(CO)cc2)cc1
[1]
  composite z-score: 1.01
[2]
  composite z-score: 0.883
[3]
  composite z-score: 1.19
[4]
  composite z-score: 0.144
[5]
  composite z-score: 0.441
[6]
  composite z-score: 1.74
[7]
  z-score: -0.263
Lefty1
  composite z-score: -0.359
[8]
  composite z-score: 0.771
[9]
  z-score: -0.323 (inactive)
